Compounds without any hit were thinned out: in the full panel of roughly 83,000, 20% have a hit.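 Step 1: grow cells in 96-well plates. Step 2: add test compound at a single concentration. Step 3: incubate 48 h. Step 4: record percent growth.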 A number with no mark means an inactive call. Activity calls are given as the source filed them. How the source made its calls: active means growth percent below 10; inactive means the rest.
How the values were obtained:
Assay in all cases: NCI-60 one-dose screen, 48 h (100 = growth as untreated, 0 = no growth, -100 = all killed)
Conditions in all cases: 10 µM unless noted
T-47D breast = system: T-47D breast
BT-549 breast = system: BT-549 breast
MDA-MB-435 melanoma = system: MDA-MB-435 melanoma
SW-620 colon = system: SW-620 colon
MCF7 breast = system: MCF7 breast
HCT-116 colon = system: HCT-116 colon
HCC-2998 colon = system: HCC-2998 colon
KM12 colon = system: KM12 colon

SMILES	growth (T-47D breast)	growth (BT-549 breast)	growth (MDA-MB-435 melanoma)	growth (SW-620 colon)	growth (MCF7 breast)	growth (HCT-116 colon)	growth (HCC-2998 colon)	growth (KM12 colon)
CC(C)c1ccc(C(=O)OC(=O)c2ccc(C(C)C)cc2)cc1	95.3%	87.9%	97%	114%	98.1%	97.4%	102%	123%
COc1cc(/C=C2\C=C(c3ccccc3)N(CCc3ccccc3)C2=O)cc(OC)c1OC	56.9%	91.3%	89.5%	85.2%	70.9%	52.2%	102%	80.6%
CCN(CC)CCOc1ccc(/C(=C(\C)c2ccc(OC)c(F)c2)c2ccc(Cl)cc2)cc1	89.7%	89%	60.3%	63.2%	70.3%	46.4%	78.6%	19.1%
CCCCCOC(=O)c1ccc(NC(=O)CNCC(C)C)cc1	88.8%	91.8%	99.2%	98.5%	94.3%	84.9%	97.9%	104%
COc1cccc(CCC2CCCN(c3cc(C)nc(N)n3)C2)c1 (configuration not stated)	45.9%	39.1%	0.575% (active)	30.4%	17.8%	7.36% (active)	39.4%	20.5%
CC(=O)Nc1ccc2c(c1)Cc1c(F)cccc1-2	76.6%	109%	107%	102%	35.9%	108%	94.2%	91.5%
CCCCCCCCn1cc(C2=C(c3coc4ccc(OC)cc34)C(=O)NC2=O)c2ccccc21	115%	87.4%	102%	99.1%	91.8%	104%	104%	104%
CSc1nc(N)c(CNC(C)c2ccccc2)c(=O)n1C (configuration not stated)	97.2%	96.1%	98.4%	107%	93.5%	92.2%	101%	106%
CNC(=O)c1cc(Oc2ccc3nc(Nc4cc(Cl)cc(Cl)c4)ccc3c2)ccn1	55.6%	58.9%	12.8%	45.6%	38.8%	49%	74.5%	30.2%
CCCCNC(=O)c1cc(NCc2cc(O)ccc2O)ccc1O	58.1%	46.1%	96.8%	110%	67.7%	86.2%	96.4%	78.4%
O=C1Nc2ccccc2/C1=N/N=C/c1ccsc1	87%	112%	105%	97.8%	49.5%	103%	108%	102%
CCCCN1CCN(c2ccc3nc(-c4ccc5nc(-c6ccc(OCC)c(OCC)c6)[nH]c5c4)[nH]c3c2)CC1	39.9%	-23% (active)	-41.2% (active)	-80.3% (active)	-69.6% (active)	-79.7% (active)	-80.4% (active)	-65.6% (active)
CCOC(=O)c1c(C)nc2c(c1N)/C(=C/c1cc(OC)c(OC)c(OC)c1)C(=O)N2c1ccc(OC)cc1	73.2%	46.7%	49.5%	30.9%	14.6%	-0.0724% (active)	95.9%	43.7%
N=C(N)c1ccc(-c2ccc(-c3ccc(Cl)cc3Cl)o2)nc1	59.2%	94.7%	-92.1% (active)	-68.7% (active)	-54.6% (active)	-75.5% (active)	-34.3% (active)	-35.5% (active)
Cc1cc(-c2noc(C(F)(F)F)n2)ccc1N1CCN(c2cc(C(=O)N(C)C)no2)CC1	46.6%	66.6%	71%	84.7%	55.5%	45.7%	80.8%	85.2%
CN(C)c1ccc(/C=N/NC(=O)COc2cc(=O)n(C)c3ccccc23)cc1	97.6%	108%	101%	104%	89.4%	101%	116%	109%
Cc1ccc(S(=O)(=O)N(CC[C@@H]2C[C@H]2c2cc3ccccc3o2)C(=O)NC2CCCCC2)cc1	70.9%	112%	101%	92.1%	93.4%	85%	101%	105%
Cn1nnnc1-c1ccc(N)cc1	87.2%	93.4%	99.5%	104%	90.9%	84.6%	100%	99.4%
Clc1ccc(/C=C/c2nc(Nc3ccc(Cl)cc3)c3ccccc3n2)cc1	91.2%	107%	109%	103%	80.9%	99.1%	106%	109%
Cn1cc(-c2ccc3nc(-c4ccc(CC(=O)Nc5cc(C(C)(C)C)no5)cc4)cnc3c2)cn1	26% [30 µM]	53.3% [30 µM]	26.2% [30 µM]	34.5% [30 µM]	87.1% [30 µM]	15.3% [30 µM]	47.3% [30 µM]	6.95% [30 µM] (active)
O=c1ccn(C2OC(F)(CO)C(O)C2F)c(=O)[nH]1 (configuration not stated)	81.2%	101%	103%	104%	91.6%	104%	99.1%	104%
COc1ccc(/C(C)=C(\c2ccc(Cl)cc2)c2ccc(OCCN3CCCCCC3)cc2)cc1F	53.6%	66.3%	52.4%	20.3%	24.1%	22.9%	36.9%	23%
COC(=O)CNC(=O)C(=O)c1c(O)c(O)c(C(C)C)c2cc(C)c(-c3c(C)cc4c(C(C)C)c(O)c(O)c(C(=O)C(=O)NCC(=O)OC)c4c3O)c(O)c12	16%	30.2%	55.1%	16%	18%	11%	33.8%	16.1%
C=C1C(=O)O[C@H]2[C@H]1CC/C(C(=O)NCCCCCCCCNC(=O)/C1=C/CC[C@@]3(C)O[C@H]3[C@H]3OC(=O)C(=C)[C@@H]3CC1)=C\CC[C@@]1(C)O[C@@H]21	28.4%	51%	86.8%	14.2%	37.9%	29.7%	97.2%	93.1%
Cc1cc(-c2ccccc2)cc(SC#N)[n+]1[O-]	46.2%	52.2%	47.5%	38.1%	23%	36%	62%	37.7%
CCNCCNc1cc(C2CCCC2)c(C#N)c2nc3ccccc3n12	13.8%	9.57% (active)	11.2%	8.01% (active)	29.6%	1.61% (active)	32.7%	35%
Clc1ccc(/C=N\N=c2\scc(-c3ccc(Cl)cc3)n2/N=C/c2ccc(Cl)cc2)cc1	96.1%	107%	103%	99.9%	93.6%	90%	104%	105%
CC(C)CCC[C@@H](C)[C@H]1CCC2C3=CCC4C(=O)C=CC(=O)C4C3CC[C@@]21C (some centres not stated)	-18.9% (active)	-1.63% (active)	5.05% (active)	-10.1% (active)	8.65% (active)	-75.5% (active)	12.4%	7.56% (active)
CCn1c(Sc2nnc(NC(=O)CSC(=S)N3CCCCC3)s2)nc2c1c(=O)n(C)c(=O)n2C	86.9%	79.7%	6.74% (active)	61.8%	91.9%	87.7%	81.9%	64.2%

Source: PubChem BioAssay (NCI)
